Source: PubChem BioAssay (several laboratories)
PPC-1+TRAIL kill = compounds killing PPC-1 cancer cells with TRAIL present, primary screen, TRAIL potentiator project, ATPLite luminescence, uHTS. cell killing (% activity), % at 4 µM or 5 µM. AID 1443, 2008. 0.41% of 220,000 active. PPC-1 cells + TRAIL, ATPLite viability luminescence;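 active means cell killing above 50% in the first pass at 4 µM, then a duplicate retest at 5 µM averaging 50% or more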
HSF1 inhib = HSF1 inhibitors in luciferase reporter cells, primary screen, cell-based, NIH3T3, luminescence. NIH3T3-HGL HSE-luciferase, MG132-induced, luminescence 8 h; hits give low values. activity change, negative = inhibition, % at 7.5 µM (by protocol). 0.77% of 300,000 active;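 active means more than half of replicate wells show activity change below -50%, luminescence cut by over half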;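 further: luciferase reports HSF-1 transcriptional activity via heat shock element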
HSP90 inh = HSP90 inhibitors, primary screen, cell lysate, luminescence; Heat shock protein HSP 90 (rabbit reticulocyte lysate; luciferase refolding); Rabbit reticulocyte lysate, luciferase refolding luminescence, 3 h; inhibition, % at 5.6 µM; 0.91% of 290,000 active;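 active means inhibition above the screen-wide mean plus 3 SD, computed separately per campaign, cut at about 16% in these data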;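 further: inhibitors lower the luminescence because luciferase stays unfolded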
STAT1 inh = STAT1 signaling inhibitors, primary screen, cell-based, HTS, luciferase reporter | NIH 3T3 STAT1-luciferase reporter, IFN-gamma, luminescence | 0.35% of 200,000 active | inhibition, % at 5.5 µM | AID 920, 2007;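 active means inhibition above a set limit, the mean inhibition across all tested compounds plus 3 SD, cut at about 34% in these data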
TRAIL sens C8 = viability loss with TRAIL in NB7+C8 cells, primary screen, TRAIL sensitizer project, cell-based, ATPlite luminescence. AID 624354, 2012. inhibition (viability loss, TRAIL sensitization), % at 10 µM. 1% of 360,000 active;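 active means compounds causing at least 50% loss of cell viability in the single-dose screen, relative to plate controls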
STAT3 blocker = IL-6 driven STAT3 reporter inhibitors, primary screen, U3A cells, luciferase, luminescence, MLSCN library. IL-6 STAT3-luciferase reporter; host cell line lacks STAT1. 0.89% of 190,000 active. inhibition, % at 5.5 µM;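 active means inhibition above the mean inhibition across all screened compounds plus 3 SD, cut at about 44% in these data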
PPC1 cytotox = cytotoxicity in PPC-1 cells, confirmation, cytotoxicity control for TRAIL apoptosis potentiator project, cell-based, ATP content luminescence. shares compounds with PPC-1+TRAIL kill. PPC-1 viability, ATPlite luminescence, overnight. cytotoxicity, % at 5 µM. 50% of 1,200 active. AID 1447, 2008;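 active means reconfirmed compounds whose average cytotoxicity reaches 50% or more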
Each line names hits and unclear results; the compound was inactive in the other large screens (follow-up assays come after a bar, where shown). Sampled rows, rich in hits. Any-hit rate of the full collection: about 2.4%.

CN=c1scc(C)n1/N=C/c1ccc(O)cc1	none (no result: HSF1 inhib)
CCSc1nnc(NC(=O)c2nc(S(=O)(=O)Cc3ccc(F)cc3)ncc2Cl)s1	none (no result: PPC-1+TRAIL kill, STAT1 inh, STAT3 blocker)
CCc1nc2c(OCc3ccccc3)cccn2c1N(C)C(C)=O	none (no result: PPC-1+TRAIL kill, HSF1 inhib, HSP90 inh, STAT1 inh, STAT3 blocker)
O=C1NC(Cc2ccc(O)cc2)c2nc3ccccc3c(=O)n2-c2ncccc21 (stereo not given)	none (no result: PPC-1+TRAIL kill, HSF1 inhib, HSP90 inh, STAT1 inh, STAT3 blocker)
CC(=O)Nc1sc(NC(=O)c2ccccc2)nc1-c1cccs1	none
C/C(=N\NC(=O)c1ccccc1NC(=O)c1ccc(Cl)cc1)c1ccncc1	PPC-1+TRAIL kill 97, HSP90 inh 52, STAT1 inh 96, TRAIL sens C8 94, STAT3 blocker 106 | PPC1 cytotox 97
COc1cccc2nc3cc(C)c(C)cc3nc12	PPC-1+TRAIL kill 70, TRAIL sens C8 68 (no result: STAT1 inh, STAT3 blocker) | PPC1 cytotox 68
CC(C)(C)c1ccc(CC(=O)N2CCC2(C)C(=O)Nc2cnc3ccccc3c2)cc1 (stereo not given)	none (no result: PPC-1+TRAIL kill, HSF1 inhib, HSP90 inh, STAT1 inh, STAT3 blocker)
COC(=O)[C@]12CCCCC=C1N(Cc1ccc3c(c1)OCO3)C(=O)[C@H](CC(=O)NCCCN1CCCC1=O)C2	none (no result: PPC-1+TRAIL kill, HSF1 inhib, HSP90 inh, STAT1 inh, STAT3 blocker)
CSc1ncc(Cl)c(C(=O)Nc2nnc(SC/C=C/c3ccccc3)s2)n1	none
O=C1C(Cl)=C(Nc2ccc3cn[nH]c3c2)C(=O)c2ccccc21	PPC-1+TRAIL kill 76, HSF1 inhib -90, TRAIL sens C8 72 (no result: STAT1 inh, STAT3 blocker) | PPC1 cytotox 69
CN(C)Cc1ccccc1CNC(=O)c1ccc(Cl)c(S(=O)(=O)NC2CC2)c1	none (no result: PPC-1+TRAIL kill, HSF1 inhib, HSP90 inh, STAT1 inh, STAT3 blocker)
CN(C)S(=O)(=O)c1ccc(C(=O)Nc2cccc(C(=O)O)c2)cc1	none | PPC1 cytotox inactive
CCN(CC)c1ncnc2c1ncn2[C@H]1CN(Cc2cccnc2)C[C@@H](CO)O1	none (no result: PPC-1+TRAIL kill, HSF1 inhib, HSP90 inh, STAT1 inh, STAT3 blocker)
CC(=NNC(=S)Nc1ccccc1)c1ccccn1	none (no result: PPC-1+TRAIL kill, HSF1 inhib, HSP90 inh, STAT1 inh, STAT3 blocker)
N#CC1=C(N)OC2=C(C(=O)CC(c3ccccc3)C2)C1c1cccnc1 (stereo not given)	none
Cc1cc(-n2c(SCC(=O)NCCC3=CCCCC3)nc3n[nH]c(C)c3c2=N)ccc1Cl	none (no result: PPC-1+TRAIL kill, STAT1 inh, STAT3 blocker)
S=C(Nc1ccc2c(c1)OCO2)N1CCN(Cc2ccco2)CC1	PPC-1+TRAIL kill 53, TRAIL sens C8 60 | PPC1 cytotox 56
COC(=O)c1nc2ccc(N3CCOCC3)cc2c(C)c1C(=O)OC	TRAIL sens C8 63 (no result: HSF1 inhib) | PPC1 cytotox inactive
CCC(=O)Nc1cc2nn(-c3ccccc3)nc2cc1Cl	PPC-1+TRAIL kill 60, TRAIL sens C8 64 | PPC1 cytotox 60
O=C(Nc1ccc2nsnc2c1)c1ccc2c(c1)OCO2	none (no result: HSF1 inhib) | PPC1 cytotox 52
O=C(Nc1ccccc1C(=O)N1CCCC1)c1cccc(S(=O)(=O)N2CCCCC2)c1	none | PPC1 cytotox inactive
O=C(/C=C/[C@H]1O[C@@H](n2cnc3c(NC(=O)c4ccccc4)ncnc32)[C@H](O)[C@@H]1O)NCc1ccc2c(c1)OCO2	none (no result: PPC-1+TRAIL kill, HSF1 inhib, HSP90 inh, STAT1 inh, STAT3 blocker)
COc1ccc(-c2nc3ncccn3c2Nc2ccc3c(c2)OCCO3)cc1	none | PPC1 cytotox inactive
CN=c1scc(C)n1/N=C/c1ccc(O)cc1O	PPC-1+TRAIL kill 71, STAT1 inh 56, TRAIL sens C8 67, STAT3 blocker 61 | PPC1 cytotox 71
C[C@@H]1CN([C@H](C)CO)C(=O)c2cc(C#CC(C)(C)O)cnc2O[C@@H]1CN(C)C(=O)C1CC1	none (no result: PPC-1+TRAIL kill, HSF1 inhib, HSP90 inh, STAT1 inh, STAT3 blocker)
COc1cccc(N2CCN(C(=O)c3cc(C)oc3C)CC2)c1	none (no result: PPC-1+TRAIL kill, HSF1 inhib, HSP90 inh, STAT1 inh, STAT3 blocker)
CCCc1ccc(C(=O)NC(=O)c2ccccc2O)cc1	PPC-1+TRAIL kill 61, TRAIL sens C8 74 (no result: STAT1 inh, STAT3 blocker) | PPC1 cytotox 61
COCCOC(=O)CSc1ncccc1-c1nc2cc(C)c(C)cc2[nH]1	PPC-1+TRAIL kill 57, TRAIL sens C8 65 (no result: HSF1 inhib) | PPC1 cytotox 59
CN(C)c1ccc(NC2=C(Cl)C(=O)c3ccccc3C2=O)cc1	TRAIL sens C8 70 | PPC1 cytotox inactive
Cc1ccc(NC(=O)c2csc(-c3ccccc3)c2C)cc1	PPC-1+TRAIL kill 80, HSP90 inh 34, STAT1 inh 63, TRAIL sens C8 81, STAT3 blocker 104 (no result: HSF1 inhib) | PPC1 cytotox 82
O=C(Nc1ccc2c(c1)OCO2)Nc1ccc2c(c1)OCO2	none | PPC1 cytotox inactive
O=C(NNS(=O)(=O)c1ccc(Cl)cc1)c1cnn(-c2ccccc2)c1-n1cccc1	none
